Rows were chosen to be rich in hits. Some 17% of all compounds tested hit in one or more screens of this group.
ATXN2 expr inh: inhibitors of ATXN2 expression; AID 1745845; HEK-293 ATXN2-luciferase reporter, luminescence, 24 h; hit rate 0.72% among 360,000; Potency, µM (top dose mostly 57 µM), most hits filed as inhibitors; also: nearly all actives have a fitted effect of over 55% in size
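qHTS (up to 57 uM final) was run with 24 h compound exposure of reporter cells at 37 °C. Each well was multiplexed: SteadyGlo luminescence measured ATXN2-luciferase expression after a fluorogenic Gly-Phe-AFC viability readout (25 uM final).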
S2 tox: cell viability loss in ATXN counter-screen; S2 cells (HEK-293 line with an ATXN2-luciferase reporter) viability, CellTiter-Fluor protease fluorescence, 24 h; Potency, µM (highest dose often 56.7 µM), usual class: cytotoxic; AID 651635; hit rate 0.49% among 400,000; also: nearly all actives have a fitted effect of over 40% in size
HepG2 viability: counter-screen for TGF-b inhibitors: cytotoxicity in HepG2 cells; Potency, µM (highest dose often 46.1 µM), actives largely listed as cytotoxic; HepG2 CAGA-GFP viability, ATP luminescence, 18 h; AID 588856; hit rate 0.76% among 410,000
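HepG2 CAGA-GFP cells (1000/well, DMEM with 1% FBS) received compound, then TGF-beta at 500 pg/mL final, and were incubated 18 hours at 37 degrees C. Viability was read by CellTiter-Glo luminescence. Media-only wells were set as complete cell-killing and DMSO as no toxicity.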
DT40 TDP1 no CPT: qHTS for Inhibitors of human tyrosyl-DNA phosphodiesterase 1 (TDP1): qHTS in cells in absence of CPT; Potency, µM (top dose mostly 46.2 µM), usual class: inhibitors; DT40 Tdp1-/- hTDP1 cells, no CPT, ATP luminescence, 48 h; hit rate 15% among 420,000; also: nearly all actives have a fitted effect of over 55% in size
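Chicken DT40 Tdp1-/- cells complemented with human TDP1, screened without camptothecin (DMSO vehicle only), 400 cells/well. Compounds pin-transferred, cells incubated at 37 °C for at least 48 hr. Growth read as ATP-dependent luminescence (CellTiter-Glo, 30 min at RT).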
TDP1 cell CPT: DT40-hTDP1 cell growth loss with CPT; chicken DT40 Tdp1-/-;hTDP1 cells + 20 nM CPT, ATP luminescence, 48 h; Potency, µM (top dose mostly 46.2 µM), most hits filed as inhibitors; hit rate 12% among 420,000; also: nearly all actives have a fitted effect of over 55% in size
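Chicken DT40 Tdp1-/- cells stably complemented with human TDP1 were seeded at 400 cells/well in medium containing 20 nM camptothecin, exposed to pin-transferred compounds, and grown at 37 °C for at least 48 hr. Viability was read as ATP luminescence.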
TGFb inhibitor: TGF-b pathway inhibition. HepG2 CAGA-GFP TGF-b/SMAD3 reporter, GFP fluorescence, 18 h; TGF-beta stimulated, 500 pg/mL final. Potency, µM (series often up to 46.1 µM), actives largely listed as inhibitors. hit rate 1.2% among 410,000; also: nearly all actives have a fitted effect of over 65% in size
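First, reporter cells (HEPG2 CAGA-GFP) rested 2 h at 37 degrees C. Next, compounds were pinned in and TGF-beta added to 500 pg/mL final. After 18 h, GFP was imaged per cell and summed per well.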
A number is an active result; - = inactive; ? = inconclusive; . = not tested or not shown; [ ] = another dose, or the depositor's remark. Calls follow the shape of the dose curve; as a rule, active = well fitted curve in the direction sought with a large enough effect; inconclusive = small, poorly fitted or top-dose-only effect, or another doubt; inactive = no such curve, though single readings can be large; an effect the other way counts as inactive or inconclusive.

SMILES	ATXN2 expr inh	S2 tox	HepG2 viability	DT40 TDP1 no CPT	TDP1 cell CPT	TGFb inhibitor
O=C(Nc1cccnc1)Nc1cc(Cl)cc(Cl)c1	-	-	-	23µM	10µM	?
CN(C(=O)Cn1nnc(-c2cccnc2)n1)C1CCCCC1	-	-	-	-	-	-
CCc1cc2c3c(c1)C(C)CC(C)(C)N3C(=O)/C2=C1\SC(=O)NC1=O (stereo unspecified)	-	-	-	?	-	-
C/C(=N\NC(=S)NCCc1ccccc1)c1ccc(Cl)cc1	-	-	-	?	?	?
COc1cc(C(=O)N2CCN(c3ccccc3)CC2)c([N+](=O)[O-])cc1OC	-[11.3 µM]	?	-	-	-	-
Cc1cc(=O)n(CC(=O)NC(C)c2ccccc2)c2c1c(C)nn2C (stereo unspecified)	-	-	-	8.2µM	15µM	?
CCCC(=O)N(c1ccc(OCC)cc1)S(=O)(=O)c1ccc2c3c(cccc13)C(=O)N2C	-	-	-	13µM	15µM	-
O=C(NCc1ccccn1)c1cc(-n2cnnc2)ccc1Cl	-	-	-	-	-	-
CCCN(CCC)S(=O)(=O)c1ccc2c(c1)N(CC(=O)NC(C)c1ccccc1)C(=O)CS2 (stereo unspecified)	.	.	-	23.1µM	?	-
Cc1cccc(C)c1Nc1sc(C(=O)c2ccccc2)c(N)c1C(=O)Nc1ccc(F)cc1	?	.	-	21µM	?	11µM
CCc1cccc(C)c1NC(=O)c1cc(S(=O)(=O)N2CCOCC2)cn1C	.	.	-	-	-	-
O=C(CNS(=O)(=O)c1ccc([N+](=O)[O-])cc1)N/N=C/c1ccc(O)cc1O	24µM	-	-	?	?	-
Nn1c(SCc2cc([N+](=O)[O-])cc3c2OCOC3)nnc1-c1cccnc1	-	?	-	-	-	-
CCOC(=O)C1CCN(C(=O)c2ccc(N3CCOCC3)c([N+](=O)[O-])c2)CC1	.	-	-	-	-	-
COc1cc(/C=N/NC(=O)c2cccc3ccccc23)cc(OC)c1O	-	-	-	?	4.61µM	-
O=[N+]([O-])c1cc(Cl)ccc1N1CCN(c2cccc(C(F)(F)F)c2)CC1	-	-	-	9.2µM	?	-
CCN(CC)CCNC(=O)c1sc2ncccc2c1-n1cccc1	-	-	-	-	-	-
C/C(=N\NC(=O)C1(C)CC1(Br)Br)c1cccc(NC(=O)C2CCC2)c1 (stereo unspecified)	-	-	-	26µM	18µM	-
O=C(Cn1ccc([N+](=O)[O-])n1)Nc1nc2ccccc2s1	-	-	-	-	-	-
CCN(C(=O)CSc1ncccn1)c1c(N)n(Cc2ccccc2)c(=O)[nH]c1=O	-	-	-	-	-	-
Cn1cc(/C=C/c2ccnc3ccccc23)c2ccccc21	.	.	-	11µM	?	?
Cc1cccc(C(=O)NNS(=O)(=O)c2ccc(F)cc2)c1	-	-	-	-	-	-
CC(C)C[C@@H](CN1CCC[C@H]1CN1C(=O)C(=O)NC[C@@H]1Cc1ccc(O)cc1)N1C[C@H](Cc2ccc(O)cc2)N(CC2CCCCCC2)C(=O)C1=O	-	-	.	?	?	.
COc1ccc(CC(=O)NCCc2csc3nc(-c4ccccc4F)nn23)cc1	-	-	-	-	?	-
Clc1ccccc1-c1cncnc1NCc1cccs1	.	.	.	-	-	.
SMILES	ATXN2 expr inh	S2 tox	HepG2 viability	DT40 TDP1 no CPT	TDP1 cell CPT	TGFb inhibitor
COc1cc(C(=O)NC(=S)NNC(=O)c2cnccn2)cc(OC)c1OC	?	-	-	?	?	-
COc1ccc(CC(=O)n2nc(-c3ccc(Cl)cc3)nc2NCc2ccco2)cc1	-	-	-	18µM	?	-
CC1(C)CC(=O)c2cnc(NC(=O)Cc3ccc(Cl)cc3)nc2C1	-	-	-	23.1µM	?	-
Cc1oc(C)c2c(=O)cc(-c3ccc4c(c3)OCO4)cc(OC(=O)c3ccccc3Cl)c12	-	-	-	?	23µM	-
COCC(=O)Nc1ccc(S(=O)(=O)NCC2CCCO2)cc1 (stereo unspecified)	-	-	-	-	-	-
Cc1ccc(-c2cnc(C3CC3)o2)cc1S(=O)(=O)Nc1cccc(C#N)c1	?	?	-	5.8µM	5.8µM	-
